Assay results as given in PubChem BioAssay.
Inconclusive results are not listed. Calls of active or inactive are those of the source. Unless noted, no cut-off is given here; in the data, nearly all actives have AC50 up to about 26 µM.

Experiments:
[1] = viability loss in pontine glioma line – cell-based, SU-DIPG-XVII, MIPE5.0, CellTiter-Glo, qHTS, dose response (AID 1347060); conditions: CellTiter-Glo ATP luminescence
[2] = viability loss in pontine glioma line – cell-based, SU-DIPG-XIII, MIPE4.0, CellTiter-Glo, qHTS, dose response (AID 1347061; cut-off not given, nearly all actives have AC50 up to about 37 µM;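 note: cells exposed to compound for 48 hours before readout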); conditions: CellTiter-Glo ATP luminescence
[3] = viability loss in pontine glioma line – cell-based, JHH-DIPG-1, MIPE4.0, CellTiter-Glo, qHTS, dose response (AID 1347062; cut-off not given, nearly all actives have AC50 up to about 27 µM); conditions: JHH-DIPG-1 viability, CellTiter-Glo ATP luminescence
[4] = viability loss in pontine glioma line – cell-based, SU-DIPG-IV, MIPE4.0, CellTiter-Glo, qHTS, dose response (AID 1347063; cut-off not given, nearly all actives have AC50 up to about 30 µM;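 note: compound exposure lasted 48 hours before the viability readout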); conditions: CellTiter-Glo ATP luminescence
[5] = viability loss in pontine glioma line – cell-based, SU-DIPG-XIII, MIPE5.0, CellTiter-Glo, qHTS, dose response (AID 1347064; cut-off not given, nearly all actives have AC50 up to about 23 µM); conditions: CellTiter-Glo ATP luminescence
[6] = growth inhibition of DIPG cells – cell-based, MIPE5.0 library, qHTS (AID 1347068; cut-off not given, nearly all actives have IC50 up to about 30 µM); conditions: SU-DIPG-XXV viability
[7] = compounds altering HSF1 focus formation in cells – imaging, Selleck Cancer Library (AID 1347162; in the data active = plate-normalised HSF1 focus index below about 0.46); conditions: human cells, HSF1 nuclear foci imaging, at 10 µM; SSMD: measured here: HSF1 foci SSMD mean; cell count: measured here: cell number; plate-normalised HSF1 focus index: stronger effect = lower value
[8] = viability loss in pontine glioma line – cell-based, SU-DIPG-XXV, MIPE5.0, CellTiter-Glo, qHTS, dose response (AID 1347065); conditions: CellTiter-Glo ATP luminescence;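 note: cells exposed to compound for 48 hours before ATP readout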
[9] = growth inhibition of DIPG cells – cell-based, MIPE4.0 library, CellTiter-Glo luminescence, qHTS (AID 1347066; cut-off not given, nearly all actives have AC50 up to about 30 µM;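 note: cells exposed to compound for 48 hours before readout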); conditions: SU-DIPG-VI viability, CellTiter-Glo ATP luminescence
[10] = JHH-DIPG-1 glioma cell viability, MIPE5.0 library, CellTiter-Glo luminescence, qHTS (AID 1347067); conditions: JHH-DIPG-1 glioma viability, CellTiter-Glo ATP luminescence;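 note: cells exposed to compound for 48 hours before readout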

Cc1cc2c(cc1C1(c3ccc(C(=O)O)cn3)CC1)C(C)(C)CCC2(C)C
outcome [1]: inactive | outcome [2]: inactive | outcome [3]: inactive | outcome [4]: inactive | outcome [5]: inactive | outcome [6]: inactive | SSMD [7]: 2.63 | cell count [7]: 7020 | plate-normalised HSF1 focus index [7]: 1.16 (inactive)

Cn1c2cc(S(C)=O)sc2c2cnn(Cc3cccc(N)c3)c(=O)c21 (stereo not given)
outcome [1]: inactive | outcome [2]: inactive | outcome [3]: inactive | outcome [4]: inactive | outcome [8]: inactive | outcome [9]: inactive | outcome [10]: inactive | outcome [6]: inactive

CC(C)(F)C[C@H](N[C@@H](c1ccc(-c2ccc(S(C)(=O)=O)cc2)cc1)C(F)(F)F)C(=O)NC1(C#N)CC1
outcome [1]: inactive | outcome [2]: inactive | outcome [3]: inactive | outcome [4]: inactive | outcome [8]: inactive | outcome [9]: inactive | outcome [10]: inactive | outcome [6]: inactive
